Screening data: PubChem, National Center for Advancing Translational Sciences (NCATS)
Shiga inhibitor: Shiga toxin inhibition; hit rate 9.2% among 290,000; inhibition, % at 38.7 µM; AID 2315; Vero cells, Shiga toxin protein synthesis inhibition reporter; in the data active means inhibition mostly above about 28%, no sharp cut-off; inactive means mostly below about 43%; further: 0% is about no effect
Pf growth 48h: P. falciparum growth inhibition at 48 hours (one generation) | P. falciparum luciferase growth in erythrocytes, 48 h | Potency, µM (doses to about 28.7 µM), for the others: at the top dose activity change, negative = inhibition, most hits filed as inhibitors | hit rate 5.9% among 310,000 | AID 504832; further: potency means the concentration at half of the fitted maximal effect; on the % scale 0 is the no-effect control and ±100 the full control effect
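Compounds are pin-transferred into medium, infected erythrocytes (2% hematocrit, 0.1% parasitemia final) are added, and plates sit one parasite generation at 37 C in 5% CO2. Detection reagent is then added and luminescence measured.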
Pf growth 96h: P. falciparum growth inhibition at 96 hours; P. falciparum luciferase reporter growth, 96 h; Potency, µM (doses to about 28.7 µM), for inactives: top-dose activity change, negative = inhibition, most hits filed as inhibitors; hit rate 6.9% among 320,000; further: potency means the concentration at half of the fitted maximal effect; on the % scale 0 is the no-effect control and ±100 the full control effect
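Erythrocytes infected with luciferase-expressing P. falciparum were dispensed at 2% hematocrit and 0.05% parasitemia (final), then incubated with compounds 96 hours at 37 C in 5% CO2. Luminescence after detection reagent addition reported growth.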
NS1 inh: blocks influenza NS1 protein function. AID 2326. hit rate 0.4% among 270,000. Potency, µM (titrated, usually from 46.1 µM), without a hit: top-dose activity, positive = more growth; calls by dose curve; further: potency means the concentration at half of the fitted maximal effect; actives are rising curves; nearly all actives have a fitted effect of over 50% in size
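In this qHTS, NS1 from influenza A is expressed in budding yeast, where it slows growth. Cells are switched from glucose to 2% galactose medium (pH 6.0, -URA), treated with compound, and growth recovery is read at OD600.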
CHX counter: counter-screen for Shiga toxin inhibitors: cycloheximide protein synthesis inhibition; cell reporter, cycloheximide protein synthesis inhibition counterscreen; max response, %; hit rate 12% among 300,000; AID 2314; in the data active means max response mostly above about 13%, no sharp cut-off; inactive means mostly below about 14%; further: read at 38.3 µM for the half of the compounds with a filed dose; 0% is about no effect
* marks the source's active call; other numbers are inactive results; i = inactive; ? = inconclusive; . = not tested or not shown. Sampled rows, rich in hits. Any-hit rate of the full collection: about 21%. Unless noted, the call rests on the fitted dose curve; in most records, active means well fitted inhibition curve with a large enough effect; inconclusive means small, poorly fitted or top-dose-only effect, or another doubt; inactive means no such curve, though single readings can be large or run the other way.

SMILES	Shiga inhibitor	Pf growth 48h	Pf growth 96h	NS1 inh	CHX counter
O=C(Nc1ccc(Br)cc1Cl)c1ccc2c(=O)n3c(nc2c1)CCC3	.	74.7%	120.8%	.	.
CS(=O)(=O)N(CC(=O)N1CCCC1)c1ccccc1F	-3.0	7.9%	?	-48.1%	-2.2
COC(=O)c1ccc(-c2noc(CN3CCCC(CNC(C)=O)C3)n2)cc1 (stereo not drawn)	14.5	1.3%	?	3.3%	1.1
O=C(NCCc1ccc(F)cc1)N1CCOCC1	22.6	37.9%	.	24.5%	18.1*
COc1cccc(NC(=O)c2c(C)nn(-c3ccccc3)c2Cl)c1	30.9	32.0%	4.65µM*	-34.1%	19.0*
COc1ccc(-c2nc(CN3CCC(C(=O)N4CCOCC4)CC3)c(C)o2)cc1OC	24.1	-1.2%	31.4%	-1.1%	8.1
CC(NC(=O)c1sc2cc([N+](=O)[O-])ccc2c1Cl)C(C)(C)C (stereo not drawn)	1.9	?	-17.0%	5.8%	-1.8
COC(=O)C1=C(c2ccc(F)cc2OCc2ccccc2)C[C@@H]2CC[C@H]1N2C(=O)NCc1ccc(N(C)C)cc1	.	11.7µM*	?	.	.
CC(=O)NNc1ncnc2c1cnn2-c1ccc(C)c(C)c1	64.7*	210.5%	?	.	56.2*
Cc1cccc(N2CCN(C(=O)CN3C(=O)NC(C)(C)C3=O)CC2)c1C	73.8*	62.7%	35.8%	1.7%	31.1*
O=C(COc1cccc2cccnc12)Nc1ccccc1	56.0	118.5%	-9.9%	.	34.3*
CCCCN(C(=O)C(C)(C)Oc1ccc(Cl)cc1)c1c(N)n(CCC)c(=O)[nH]c1=O	.	-0.4%	-12.8%	.	.
CC1CCC(C(C)C)C(=O)C1 (stereo not drawn)	.	-0.6%	-10.8%	.	.
Cc1cc(I)ccc1Nc1c(C(=O)NOCC2CC2)cc(F)c(F)c1F	58.2*	.	.	.	16.7*
CCCCCc1cc(=O)oc2c(C(CCN3CCCC3)c3ccc(N(C)C)cc3)c(OC)cc(OC)c12 (stereo not drawn)	-7.7	?	9.28µM*	-1.1%	-5.0
O=C(c1cc(-c2cccs2)on1)N1CCN(C(c2ccccc2)c2ccccc2)CC1	-1.6	6.57µM*	40.3%	2.5%	6.7
Cc1ccc(C)c(-c2ccc(C(=O)O)o2)c1	i	.	.	.	23.2
COc1ccc(OC)c(Nc2ncnc3sccc23)c1	18.5	-19.6%	29.2%	4.0%	15.0*
COc1ccc(NC(=O)C(=S)N2CCCC2)cc1	35.1	30.4%	?	4.0%	30.3*
COc1ccc(CN(C)CC(=O)Nc2ccccc2-c2ccccc2)c(OC)c1	-1.8	10.4µM*	?	.	10.9
COc1cc(/C=N/N(C)C)ccc1OC(=O)c1ccco1	-5.7	-14.0%	2.7%	.	18.9
CCCOc1ccccc1C1NC(=O)NC(C)=C1C(=O)OCCOC (stereo not drawn)	5.2	-5.4%	.	-2.2%	-3.1
O=C(/C=N/O)Nc1cccnc1	18.4	-5.3%	?	3.3%	-2.5
COc1ccc(CN(C)C(=O)CNC(=O)CNC(=O)c2ccc(Cl)cc2Cl)cc1F	35.0	-16.8%	?	1.5%	-1.6
COC(=O)c1cccc(COC(=O)c2ccc(N(C)C)cc2)c1	18.6	47.4%	20.3%	1.0%	-3.2
SMILES	Shiga inhibitor	Pf growth 48h	Pf growth 96h	NS1 inh	CHX counter
Cc1cc(N)n(-c2nc3ccccc3s2)n1	8.9	?	3.7%	1.8%	-3.8
COc1ccc(OCc2nc(N)nc(Nc3ccccc3)n2)cc1	24.7	7.9%	?	6.6%	21.3*
Cc1cc2ncn(CCC(=O)NC(C)(C)C)c2cc1C	-2.5	-5.8%	?	4.6%	1.5
COc1ccccc1-c1cc(C(F)(F)F)nc(N2CCN(c3ccc(F)cc3)CC2)n1	-4.8	-2.4%	13.1µM*	-8.9%	-1.8
COc1ccc(Cn2c(O)c(/C=N/NC(=O)c3ccccc3)c(=O)[nH]c2=O)cc1	74.9*	11.7%	-27.7%	27.7%	37.3*
O=C1CN(S(=O)(=O)c2ccccc2C(F)(F)F)CCN1	-6.7	-3.3%	-3.8%	0.4%	-4.1
CC(C)NC(=O)c1cc2cc(Br)ccc2oc1=O	86.5*	?	7.3%	5.9%	29.7*
O=C(Nc1ccccc1N1CCOCC1)C1CCN(S(=O)(=O)c2ccc(Cl)cc2)CC1	2.2	59.1%	?	-8.0%	-1.7
Cc1csc(NC(=S)NC(=O)c2ccccc2)n1	61.3*	17.2%	75.5%	-16.6%	22.3*
COc1cccc(NC(=O)COc2ccc(C)cc2)c1	62.7*	187.4%	?	-0.6%	36.6*
CCOC(=O)c1cc2sccc2n1CC(=O)Nc1ccc2c(c1)OCCO2	44.9	-19.2%	39.8%	8.9%	17.8*
Cc1ccc(OCCOCCn2cnc3ccccc3c2=O)cc1C	-2.5	7.0%	19.2%	-0.8%	-3.0
COc1ccc(CCNC(=O)Cc2cccs2)cc1OC	9.7	25.2%	4.5%	-1.1%	0.4
CC(C)CC(=O)NC(=S)Nc1ccc(S(=O)(=O)N2CCCC2)cc1	-17.3	-6.4%	?	14.1%	-2.6
Cc1ccccc1N1CC(C(=O)N2CC(C)OC(C)C2)CC1=O (stereo not drawn)	-3.0	11.5%	?	-51.1%	-7.0
COc1ccccc1N(Cc1ccccc1)S(=O)(=O)c1cccc(C(=O)Nc2ncccc2C)c1	.	11.7µM*	?	.	.
Cc1ccc(S(=O)(=O)N2CCN(C(=O)c3ccnn3C)CC2)cc1C	-32.1	7.2%	17.3%	-10.8%	-2.9
CC(C)CNC(=O)COC(=O)C1c2ccccc2Oc2ccccc21	-4.2	23.8%	0.0%	-31.0%	-1.7
Cn1c(SCc2ccccc2[N+](=O)[O-])nnc1-c1cccnc1	51.4*	61.9%	?	.	23.5*
O=C(COC(=O)c1ccc2c(c1)C(=O)N(CCc1ccccc1)C2=O)Nc1ccc(OC(F)F)cc1	32.4	1.7%	9.9%	7.4%	6.0
CCCCCCCCc1nnc(N)s1	6.8	-11.8%	52.7%	-5.1%	11.9*
CC(C)NS(=O)(=O)c1ccc(NC(=O)NC2CCCCC2)cc1	19.9	-7.2%	?	6.2%	14.1*
CCOc1ccc(/C(C)=N/N2C(=O)C(CC(=O)Nc3ccc(OC)cc3[N+](=O)[O-])SC2=Nc2cccc(C)c2C)cc1 (stereo not drawn)	-9.5	2.08µM*	2.33µM*	22.0%	-0.9
Clc1ccc(OCCN2CCCCC2)cc1Cl	-11.4	-6.1%	?	7.3%	6.3
